The text below walks through data of ChEMBL document CHEMBL5308541, “MAIP: An Open-Source Tool to Enrich High-Throughput Screening Output and Identify Novel, Druglike Molecules with Antimalarial Activity” (ACS Med Chem Lett, 2023).

Out of some 150,000 compounds screened, about 540 (0.36%) showed an effect of 50% or more. This excerpt belongs to a sample that is enriched for strong results.

This assay deals with Plasmodium falciparum. The assay can be described thus: Primary screen in NF54 nanoGlo assay, in single point, at 2uM, 72h; a lower Z score goes with more inhibition. Format: functional, Erythrocyte. The note with it: timepoint 72 hour.
Turning to `c1ccc(CN2CCC(CCNC[C@@H]3CCCN4CCCC[C@H]34)CC2)cc1`, the “% Inhibition” value was 57% and the Z score is -10.03.
As for `c1ccc2c(CNCCC3CCN(c4ccncc4)CC3)csc2c1`, the “% Inhibition” value was 80% and the Z score is -17.16.
In the same order, the values of `CN1CCN(CC[C@H]2CCCCN2Cc2cnn(-c3ccc(F)cc3)c2)CC1` are 3% and -0.51.
As for `Fc1ccc(-n2cc(CNCCC3CCN(c4ccncc4)CC3)cn2)cc1`, the “% Inhibition” value turned out to be 91% and the Z score was -15.93.
With `Fc1ccc2c(CCNCc3cnn(-c4ccccc4)c3)c[nH]c2c1`, the “% Inhibition” value is -3% and the Z score is listed as 0.71.
In the same order, the values of `CCN1CCN(c2ccccc2CNCCC2CCN(C)CC2)CC1` are 27% and -4.06.
As for `Cc1cccc2c(-c3ccc(N4CCN(C)CC4)nn3)c[nH]c12`, the “% Inhibition” value was -16% and the Z score was 2.75.
Take `CNC(=O)CN1CCC(Nc2ncnc3ccc(C(C)C)cc23)CC1`: the “% Inhibition” value is recorded as 2% and the Z score is -0.48.
In the same order, the values of `Fc1ccccc1-c1nnc2ccc(NCc3ccccc3OC3CCCC3)nn12` are -5% and 0.8.
Take `COc1ccc2[nH]cc(C3=CCN(c4ccc5nnc(-c6ccccc6F)n5n4)CC3)c2c1`: the “% Inhibition” value came to 51% and the Z score is recorded as -8.85.
The corresponding values for `Cc1cccc([C@@H](C)CNC2CCN(CCN3CCOCC3)CC2)c1` are -4% and 0.67.
For `CN1CCC(N2CCC(NCc3cccc4nsnc34)CC2)CC1`, the “% Inhibition” value is on record as 14% and the Z score is recorded as -2.08.
Turning to `C[C@@H](CNC1CCN(C2CCN(C)CC2)CC1)c1cccc(Cl)c1`, the “% Inhibition” value was determined as 97% and the Z score was -17.23.
Regarding `CCCc1cccc(CNC2CCN(C3CCN(C)CC3)CC2)c1`, the “% Inhibition” value was found to be 76% and the Z score is on record as -16.27.
With `FC(F)(F)Oc1cccc(CNC2CCN(C3CC3)CC2)c1`, the “% Inhibition” value is reported as -13% and the Z score is given as 2.24.
As for `Cn1cc(-c2cncc(C(=O)NC3CCN(c4cccc(F)c4)CC3)c2)cn1`, the “% Inhibition” value came to 50% and the Z score is on record as -10.8.
As to `Cc1cc(N2CC3COCCC3(C(=O)O)C2)nc2ccc(F)cc12` (stereo not given), the “% Inhibition” value stood at 76% and the Z score was -13.26.
`O=C(c1cccc(OCCc2ccccc2)c1)N1CC2COCCC2(C(=O)O)C1` (stereo not given): the “% Inhibition” value is given as -3% and the Z score is 0.52.
For the compound `Cc1sc2nc(-c3ccccn3)nc(NCCc3nccn3C)c2c1-c1ccccc1`, the “% Inhibition” value is on record as 71% and the Z score is -14.01.
On to `CCN1CCN(CC2CN(C/C=C/c3ccc(OC)cc3)CC2CO)CC1` (stereo not given), for which the “% Inhibition” value is -3% and the Z score is on record as 0.7.
The corresponding values for `O=C1CN(C2CCN(CC3CCCCC3)CC2)[C@]2(CCOC2)CN1Cc1ccccc1` are -8% and 1.39.
For `Brc1ccc2[nH]c3c(c2c1)CCCC3NC1CCc2[nH]cnc2C1` (stereo not given), the “% Inhibition” value is listed as 98% and the Z score is -19.51.
In the same order, the values of `CN(C)C1(CNc2nc(C(F)(F)F)nc3cc4c(cc23)OCO4)CCCCCC1` are 54% and -8.21.
The corresponding values for `CN(C)C1(CNc2nc(C(F)(F)F)nc3cc(F)ccc23)CCCCCC1` are 61% and -9.21.
For the compound `CN(C)c1nc(N2CCC(N3CCN(CCO)CC3)CC2)ncc1F`, the “% Inhibition” value is given as -1% and the Z score is 0.13.
For the compound `Cc1ccccc1CN1CCC(CNc2c3c(nc4ccccc24)CCC3)CC1`, the “% Inhibition” value came out at 94% and the Z score is -16.23.
Take `C[C@@H](c1cccc(-c2nccc3ncccc23)c1)N1CCCC1`: the “% Inhibition” value is reported as -7% and the Z score came out at 1.08.
Consider `Cc1cc(N2CCC(NCCc3cnn(-c4ccccc4)c3)CC2)nc(N)n1`, for which the “% Inhibition” value was -2% and the Z score was 0.43.
On to `Cc1ccc2nc(CCCNC3CCN(c4cc(C)nc(N)n4)CC3)oc2c1`, for which the “% Inhibition” value came to 40% and the Z score was -6.03.
`Cc1cc(N2CCC(NCCCN3CCCc4ccccc43)CC2)nc(N)n1`: the “% Inhibition” value is 53% and the Z score was -8.02.
As for `COc1ccc2[nH]c(CN3CCC[C@H](N4CCN(c5ccccc5)CC4)C3)c(C)c2c1`, the “% Inhibition” value was -4% and the Z score is on record as 0.66.
The corresponding values for `C[C@@H](c1cccc(-c2nc3cc(C#N)ccc3[nH]2)c1)N(C)C` are 27% and -4.6.
In the case of `Cc1csc(=O)n1Cc1nnc(C(C)C)o1`, the “% Inhibition” value is listed as -8% and the Z score is reported as 1.5.
For the compound `Cc1cnccc1NCCNCc1ccc(OC(C)C)c(Cl)c1`, the “% Inhibition” value came to 79% and the Z score was -17.03.
Consider `Cc1cnccc1NCCNCc1nc2ccccc2[nH]1`, for which the “% Inhibition” value is reported as -2% and the Z score stood at 0.37.
Regarding `CCN1CCN([C@H]2CCN(c3ccnc4ccncc34)C2)CC1`, the “% Inhibition” value came out at 96% and the Z score is -14.59.
With `CCN1CCN([C@H]2CCN(c3nccc4nccnc34)C2)CC1`, the “% Inhibition” value is reported as 2% and the Z score is on record as -0.37.
As for `CCN(C)CC(O)CN1CCC(Oc2cccnc2N2CCCC2)C1` (stereo not given), the “% Inhibition” value was -5% and the Z score is 1.05.
Consider `COc1ccc2nc(C)cc(NCc3cccc(NC(=O)c4ccco4)c3)c2c1`, for which the “% Inhibition” value is 93% and the Z score is -18.52.
As for `CN(C)Cc1cccc(CCNCc2csc(-c3ccc(C(F)(F)F)cc3)n2)c1`, the “% Inhibition” value came out at 51% and the Z score is reported as -11.09.
In the same order, the values of `CN1CC(=O)N2C[C@@H](NC(=O)c3cccc(-c4ccc(N)nc4)c3)C[C@H]2C1=O` are -16% and 2.42.
As for `Cc1n[nH]nc1C(=O)Nc1ccc2[nH]c(-c3cccc(F)c3)nc2c1`, the “% Inhibition” value was 1% and the Z score is given as -0.2.
In the case of `Cc1ccc2nc(-c3cccc(NC(=O)c4ccc(OC(F)(F)F)c(Cl)c4)c3)[nH]c2n1`, the “% Inhibition” value amounted to 57% and the Z score was -12.27.
In the same order, the values of `N#Cc1ccc(N2C[C@H](COCC3CC3)C3(CCN(Cc4cccc(O)c4)CC3)C2)cc1C(F)(F)F` are 82% and -14.34.
Consider `CNC(=O)[C@@H]1CC2(CCN(CC3CCCCC3)CC2)CN1c1ccc(C#N)c(C(F)(F)F)c1`, for which the “% Inhibition” value is -15% and the Z score came to 2.59.

For orientation: % Inhibition means the change of the read-out against control, counted positive when it falls.
